# Measurements taken from the supplement of paper PMC8728848.
# Many of the other results were omitted from the sample, so the strongest signals are more common in it than they were.
# B1: LICBM33A (Lactococcus lactis), Q9CE94 (protein)
# chain: MKKLLTGLLVAAGLLSVSLLIKTDTVSAHGYVQSPPARGYQGQLDSQSLGWTAAFNIYGNVISNPQSLEAPKGFPECGPADGRIASANGGLGQIGDFVLDNQTSSRWKKTSISTGSNIFTWKYTAPHKTTKWHYYMTKTGWDQNAPLKHSELELIGTINHDGSPATNNLSHTINIPTDRSGYHIVLAVWDVADTSNAFYNVIDINVNNKNASSQVFGPFL
# Key:
# Experiment in all cases: glycan array binding signal (z-score within array); higher = stronger binding
# Conditions in all cases: glycan notation: IUPAC condensed, linker removed
# [1] = molecular target: Fuc(a1-2)Gal(b1-3)GalNAc(b1-4)[Neu5Ac(a2-3)]Gal(b1-4)Glc
# Procedure, shortened: (§1)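 Negative Z-scores can be read as non-binding. The Z-score is calculated within each array and then averaged across arrays of one protein sequence at different concentrations or buffers and across linkers. Arrays, 3228 in all, were curated from the Consortium for Functional Glycomics database and kept only where the protein sequence was available.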
# [2] = molecular target: Fuc(a1-2)Gal(b1-3)[Fuc(a1-4)]GlcNAc
# Procedure, shortened: as §1
# [3] = molecular target: Fuc(a1-2)Gal(b1-4)GlcNAc(b1-2)[Fuc(a1-2)Gal(b1-4)GlcNAc(b1-4)]Man(a1-3)[Fuc(a1-2)Gal(b1-4)GlcNAc(b1-2)Man(a1-6)]Man(b1-4)GlcNAc(b1-4)GlcNAc
# Procedure, shortened: as §1
# [4] = molecular target: Fuc(a1-2)Gal(b1-4)[Fuc(a1-3)]GlcNAc(b1-3)Gal(b1-4)[Fuc(a1-3)]GlcNAc
# Procedure, shortened: as §1
# [5] = molecular target: Fuc(a1-2)Gal3S(b1-4)GlcNAc
# Procedure, shortened: as §1
# [6] = molecular target: Fuc(a1-2)[Gal(a1-3)]Gal(b1-4)[Fuc(a1-3)]GlcNAc(b1-3)GalNAc
# Procedure, shortened: as §1
# [7] = molecular target: Fuc(a1-2)[GalNAc(a1-3)]Gal(b1-3)GlcNAc(b1-2)Man(a1-3)[Fuc(a1-2)[GalNAc(a1-3)]Gal(b1-3)GlcNAc(b1-2)Man(a1-6)]Man(b1-4)GlcNAc(b1-4)[Fuc(a1-6)]GlcNAc
# Procedure, shortened: as §1
# Gal(a1-2)Gal = molecular target: Gal(a1-2)Gal
# Procedure, shortened: as §1
# [8] = molecular target: Gal(a1-3)Gal(b1-3)[Fuc(a1-4)]GlcNAc(b1-2)Man(a1-3)[Gal(a1-3)Gal(b1-3)[Fuc(a1-4)]GlcNAc(b1-2)Man(a1-6)]Man(b1-4)GlcNAc(b1-4)GlcNAc
# Procedure, shortened: as §1
# Gal(a1-3)Gal(b1-4)GlcNAc = molecular target: Gal(a1-3)Gal(b1-4)GlcNAc
# Procedure, shortened: as §1
# Gal(a1-4)Gal(b1-4)GlcNAc = molecular target: Gal(a1-4)Gal(b1-4)GlcNAc
# Procedure, shortened: as §1
# [9] = molecular target: Gal(b1-3)GlcNAc(b1-2)Man(a1-3)[GlcNAc(b1-4)][Gal(b1-3)GlcNAc(b1-2)Man(a1-6)]Man(b1-4)GlcNAc(b1-4)GlcNAc
# Procedure, shortened: as §1
# [10] = molecular target: Gal(b1-3)GlcNAc(b1-3)Gal(b1-4)[Fuc(a1-3)]GlcNAc
# Procedure, shortened: as §1
# [11] = molecular target: Gal(b1-4)GlcNAc(b1-2)Man(a1-6)[GlcNAc(b1-2)Man(a1-3)]Man(b1-4)GlcNAc(b1-4)GlcNAc
# Procedure, shortened: as §1
# [12] = molecular target: Gal(b1-4)GlcNAc(b1-3)Gal(b1-4)GlcNAc(b1-2)[Gal(b1-4)GlcNAc(b1-3)Gal(b1-4)GlcNAc(b1-6)]Man(a1-6)[Gal(b1-4)GlcNAc(b1-3)Gal(b1-4)GlcNAc(b1-2)Man(a1-3)]Man(b1-4)GlcNAc(b1-4)GlcNAc
# Procedure, shortened: as §1
# [13] = molecular target: Gal(b1-4)GlcNAc(b1-3)Gal(b1-4)GlcNAc(b1-3)Gal(b1-4)GlcNAc(b1-3)Gal(b1-4)GlcNAc(b1-2)Man(a1-3)[Gal(b1-4)GlcNAc(b1-3)Gal(b1-4)GlcNAc(b1-3)Gal(b1-4)GlcNAc(b1-3)Gal(b1-4)GlcNAc(b1-2)Man(a1-6)]Man(b1-4)GlcNAc(b1-4)[Fuc(a1-6)]GlcNAc
# Procedure, shortened: as §1
# [14] = molecular target: Gal(b1-4)GlcNAc(b1-3)Gal(b1-4)GlcNAc(b1-3)Gal(b1-4)GlcNAc(b1-3)Gal(b1-4)GlcNAc(b1-3)Gal(b1-4)GlcNAc(b1-2)Man(a1-3)[Gal(b1-4)GlcNAc(b1-3)Gal(b1-4)GlcNAc(b1-3)Gal(b1-4)GlcNAc(b1-3)Gal(b1-4)GlcNAc(b1-3)Gal(b1-4)GlcNAc(b1-2)Man(a1-6)]Man(b1-4)GlcNAc(b1-4)[Fuc(a1-6)]GlcNAc
# Procedure, shortened: as §1
# [15] = molecular target: Gal(b1-4)GlcNAc(b1-3)Gal(b1-4)GlcNAc(b1-3)Gal(b1-4)GlcNAc(b1-3)Gal(b1-4)GlcNAc(b1-3)Gal(b1-4)GlcNAc(b1-2)[Gal(b1-4)GlcNAc(b1-3)Gal(b1-4)GlcNAc(b1-3)Gal(b1-4)GlcNAc(b1-3)Gal(b1-4)GlcNAc(b1-3)Gal(b1-4)GlcNAc(b1-6)]Man(a1-6)[Gal(b1-4)GlcNAc(b1-3)Gal(b1-4)GlcNAc(b1-3)Gal(b1-4)GlcNAc(b1-3)Gal(b1-4)GlcNAc(b1-3)Gal(b1-4)GlcNAc(b1-2)Man(a1-3)]Man(b1-4)GlcNAc(b1-4)[Fuc(a1-6)]GlcNAc
# Procedure, shortened: as §1
# [16] = molecular target: Gal(b1-4)GlcNAc(b1-6)GalNAc
# Procedure, shortened: as §1
# Gal(b1-4)GlcNAc6P = molecular target: Gal(b1-4)GlcNAc6P
# Procedure, shortened: as §1
# Gal3S(b1-3)GalNAc = molecular target: Gal3S(b1-3)GalNAc
# Procedure, shortened: as §1
# [17] = molecular target: GalNAc(a1-3)GalNAc(b1-3)Gal(a1-4)Gal(b1-4)Glc
# Procedure, shortened: as §1
# [18] = molecular target: GalNAc(b1-4)GlcNAc(b1-2)Man(a1-3)[GalNAc(b1-4)GlcNAc(b1-2)Man(a1-6)]Man(b1-4)GlcNAc(b1-4)GlcNAc
# Procedure, shortened: as §1
# GalNAc3S(b1-4)GlcNAc3S = molecular target: GalNAc3S(b1-4)GlcNAc3S
# Procedure, shortened: as §1
# Glc(a1-6)Glc(a1-6)Glc = molecular target: Glc(a1-6)Glc(a1-6)Glc
# Procedure, shortened: as §1
binder,measurement,setting,value
B1,glycan array binding signal (z-score),[1],-0.276
same,glycan array binding signal (z-score),[2],-0.377
same,glycan array binding signal (z-score),[3],6.68
same,glycan array binding signal (z-score),[4],-0.587
same,glycan array binding signal (z-score),[5],3.62
same,glycan array binding signal (z-score),[6],-1.52
same,glycan array binding signal (z-score),[7],-0.211
same,glycan array binding signal (z-score),Gal(a1-2)Gal,-0.28
same,glycan array binding signal (z-score),[8],-0.268
same,glycan array binding signal (z-score),Gal(a1-3)Gal(b1-4)GlcNAc,-0.436
same,glycan array binding signal (z-score),Gal(a1-4)Gal(b1-4)GlcNAc,0.111
same,glycan array binding signal (z-score),[9],-0.473
same,glycan array binding signal (z-score),[10],-0.324
same,glycan array binding signal (z-score),[11],-0.512
same,glycan array binding signal (z-score),[12],0.114
same,glycan array binding signal (z-score),[13],4.11
same,glycan array binding signal (z-score),[14],6.2
same,glycan array binding signal (z-score),[15],6.18
same,glycan array binding signal (z-score),[16],-0.959
same,glycan array binding signal (z-score),Gal(b1-4)GlcNAc6P,0.236
same,glycan array binding signal (z-score),Gal3S(b1-3)GalNAc,-0.215
same,glycan array binding signal (z-score),[17],-0.96
same,glycan array binding signal (z-score),[18],-0.578
same,glycan array binding signal (z-score),GalNAc3S(b1-4)GlcNAc3S,-0.284
same,glycan array binding signal (z-score),Glc(a1-6)Glc(a1-6)Glc,0.839
